From PubChem BioAssay (NCI) come the findings set out here.

Assay [1] can be described thus: NCI Yeast Anticancer Drug Screen. Data for the rad50 strain (AID 155).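 Also: 0% = growth of vehicle-only cultures of the same strain.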 The conditions noted are these: S. cerevisiae rad50 strain growth inhibition; at 50.0 µM; stronger effect = higher value. An outline of the steps:
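Yeast carrying a defined DNA repair defect were exposed to test compounds, and growth was compared with vehicle-treated controls to give percent inhibition.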

Assay [2] in a line: NCI Yeast Anticancer Drug Screen. Data for the mec2-1 strain (AID 157). The conditions noted are these: S. cerevisiae mec2-1 strain, at 50.0 µM, stronger effect = higher value. An outline of the steps:
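Readout is yeast growth inhibition, normalised to vehicle-treated controls, in the mec2-1 strain exposed to compound.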

The nature of assay [3]: NCI Yeast Anticancer Drug Screen. Data for the sgs1 mgt1 strain (AID 161).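 Also: 0% = growth of cultures given vehicle only.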 Conditions: S. cerevisiae sgs1 mgt1 strain, at 50.0 µM, stronger effect = higher value. The gist of the method: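 Yeast cells carrying a defined DNA-repair defect were exposed to test compounds. Growth inhibition was measured relative to vehicle-treated controls.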
Assay [4] in a line: NCI Yeast Anticancer Drug Screen. Data for the cln2 rad14 strain (AID 165).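 Also: 0% = growth equal to vehicle treated cultures.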 The conditions noted are these: S. cerevisiae cln2 rad14 strain, at 50.0 µM, stronger effect = higher value. The gist of the method:
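Relative to vehicle controls, growth inhibition of compound-treated cln2 rad14 yeast was recorded.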

The nature of assay [5]: NCI Yeast Anticancer Drug Screen. Data for the bub3 strain (AID 167). Conditions: S. cerevisiae bub3 mutant strain, at 50.0 µM, stronger effect = higher value. An outline of the steps:
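Compounds were applied to a genetically altered yeast strain carrying a cell-cycle control defect. Growth inhibition was scored against vehicle-treated controls.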

A short description of assay [6]: NCI Yeast Anticancer Drug Screen. Data for the mlh1 rad18 strain (AID 175). Conditions: S. cerevisiae mlh1 rad18 strain growth inhibition; at 50.0 µM; stronger effect = higher value. An outline of the steps: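 Test agents were incubated with a yeast strain of defined genotype (DNA damage repair defect). Inhibition of growth was derived by comparison with vehicle-exposed cultures.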

The structures appear in SMILES notation. About 79,000 compounds went through this panel and 15% of them were active in at least one assay; those are over-represented in the sample as a whole. A number with no mark means an inactive call. The source made the active and inactive calls. Rule as the data show it: active = growth inhibition above about 70%; inactive = the rest.

Consider `CC(=O)NNC(=O)C(Cl)Cl`, for which the growth inhibition was 5.45% in assay [1]; -3.75% in assay [2]; 8.45% in assay [3]; 8% in assay [4]; 4.15% in assay [5]; 25.4% in assay [6].

As for `Clc1ccc2c(c1)Cc1cc(N(CCBr)CCBr)ccc1-2`, the growth inhibition in assay [1] was 24.8%; in assay [2], 13.1%; in assay [3] it was 40%; in assay [4], 46.6%; in assay [5] it was 12.4%; in assay [6] it was 47.1%.

Take `CCCCOc1ccc([As](=O)(O)O)cc1`: the growth inhibition in assay [1] is -17.4%; in assay [2] it was -10.2%; in assay [3], 4.3%; in assay [4], -19.2%; in assay [5], 16.1%; in assay [6], 5.65%.

Consider `CCN(CCCl)c1cc(CN(C)C)cc(NC(=O)c2cc(C(=O)Nc3cc(CN(C)C)cc(N(CC)CCCl)c3)n(C)n2)c1`, for which the growth inhibition in assay [1] was 60.2%; in assay [2], -10.3%; in assay [3], 27.9%; in assay [4], 20%; in assay [5] it was -3.3%; in assay [6] it was 3.05%.

For the compound `[Br][Hg][CH]1CCC2CCCC1O2` (centres undefined), the growth inhibition in assay [1] is 99.5% (active); in assay [2], 99.2% (active); in assay [3], 99.5% (active); in assay [4], 99% (active); in assay [5] it was 99.3% (active); in assay [6] it was 99.5% (active).

Turning to `CNC(=O)Oc1ccccc1C(N)=O`, the growth inhibition in assay [1] is 10.4%; in assay [2], -1.8%; in assay [3], -14.8%; in assay [4], -46.8%; in assay [5] it was -4.55%; in assay [6], 7.3%.

With `CCN(CC)CC(=O)c1ccccc1`, the growth inhibition in assay [1] is -24.1%; in assay [2], -8.85%; in assay [3], -21.2%; in assay [4], 9.45%; in assay [5], 3.15%; in assay [6], -45.7%.

Turning to `CCOC(=O)/C(=C\c1ccc(C(F)(F)F)cc1)[Se]c1ccccc1`, the growth inhibition was 26.6% in assay [1]; -34.1% in assay [2]; 9.35% in assay [3]; 13.8% in assay [4]; -2.5% in assay [5]; -0.3% in assay [6].

`CCOP(=O)(NC(C)C)OCC`: the growth inhibition in assay [1] is -4.55%; in assay [2], -18.6%; in assay [3] it was -2.8%; in assay [4] it was 16.9%; in assay [5] it was 6.8%; in assay [6], -1.8%.

For the compound `CN1CCCC2(CCCc3ccccc32)C1` (centres undefined), the growth inhibition in assay [1] was 14.2%; in assay [2], -33.1%; in assay [3], -25.9%; in assay [4] it was 15.3%; in assay [5], -13.3%; in assay [6] it was -5.2%.

Take `CN(C(=O)Oc1ccccc1)c1ccc(S(=O)(=O)F)cc1`: the growth inhibition in assay [1] was 97.8% (active); in assay [2] it was 98.7% (active); in assay [3], 98.8% (active); in assay [4] it was 96.4% (active); in assay [5] it was 98.5% (active); in assay [6], 98.7% (active).

Take `CC(C)(C)NC(=O)CCl`: the growth inhibition in assay [1] is -9.6%; in assay [2], -1.35%; in assay [3] it was -6.1%; in assay [4], -10.2%; in assay [5] it was 7.45%; in assay [6], -7.85%.

`Nc1ccccc1C(=O)Oc1ccccn1`: the growth inhibition in assay [1] was 7.45%; in assay [2] it was 8.9%; in assay [3] it was -0.8%; in assay [4], 13.6%; in assay [5], -8.85%; in assay [6], 6.35%.

In the case of `CCC1(C(C)C)C(=O)NC(=S)N(C)C1=O` (centres undefined), the growth inhibition was 29.6% in assay [1]; -5.45% in assay [2]; 2.9% in assay [3]; 2.85% in assay [4]; 0.95% in assay [5]; 12.8% in assay [6].

Consider `CC1=NN(c2cccc(S(=O)(=O)O)c2)C(=O)C1N=Nc1cc(Cl)cc(S(=O)(=O)O)c1O.O.[Cr]` (centres undefined), for which the growth inhibition was -19.4% in assay [1]; -25.1% in assay [2]; 3.1% in assay [3]; -0.7% in assay [4]; 8.35% in assay [5]; 9.35% in assay [6].

As for `COc1ccc(C(=O)O)cc1OC`, the growth inhibition was -0.25% in assay [1]; 9.45% in assay [2]; -18.8% in assay [3]; 7.4% in assay [4]; -9.5% in assay [5]; 5% in assay [6].

`C1CN1[PH+](N1CC1)N1CC1.[C-]#[O+].[C-]#[O+].[C-]#[O+].[C-]#[O+].[C-]#[O+].[Cr]`: the growth inhibition in assay [1] is -5.55%; in assay [2], -4.65%; in assay [3] it was -0.75%; in assay [4], -11.8%; in assay [5] it was 2.4%; in assay [6] it was -17.3%.

`COc1cc2c(cc1OC)[N+]1(C)CCC3OCCC4C[N+]5(C)CCC26C5CC4C3C61` (centres undefined): the growth inhibition is 6.15% in assay [1]; 3.45% in assay [2]; 2.75% in assay [3]; -6% in assay [4]; -6.6% in assay [5]; -13.3% in assay [6].

As to `O=C(O)CC(=O)O.[Ti].[c-]1[c-][c-][cH-][c-]1.[c-]1[c-][c-][cH-][c-]1`, the growth inhibition in assay [1] is -12.4%; in assay [2] it was -5.75%; in assay [3], -6.8%; in assay [4], -51.6%; in assay [5], 0.2%; in assay [6], -0.95%.
